The text below walks through data of PubChem BioAssay (NCI).

The structures appear in SMILES notation. About 79,000 compounds went through this panel and 15% of them were active in at least one assay; those are over-represented in the sample as a whole. Values without a mark were called inactive. Activity calls are given as the source filed them. Cut-off read from the data, not from the text of the source: active = growth inhibition above about 70%; inactive = the rest.

The nature of experiment [1]: NCI Yeast Anticancer Drug Screen. Data for the rad50 strain (AID 155).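 Note: 0% = growth of vehicle-only cultures of the same strain.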 Conditions: S. cerevisiae rad50 strain growth inhibition; at 50.0 µM; stronger effect = higher value. In short, it runs like this: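 Relative growth inhibition (compound vs vehicle) was measured in yeast with a defined repair-gene alteration.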
The nature of experiment [2]: NCI Yeast Anticancer Drug Screen. Data for the mec2-1 strain (AID 157). Conditions: S. cerevisiae mec2-1 strain, at 50.0 µM, stronger effect = higher value. In short, it runs like this:
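Growth inhibition is read against vehicle-treated controls after compound exposure of the mec2-1 yeast strain, which is defective in DNA damage repair or cell cycle control.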

Experiment [3] can be described thus: NCI Yeast Anticancer Drug Screen. Data for the sgs1 mgt1 strain (AID 161).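 Note: 0% = growth of cultures given vehicle only.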 To be noted: S. cerevisiae sgs1 mgt1 strain, at 50.0 µM, stronger effect = higher value. In short, it runs like this: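 This yeast growth screen uses a strain with defined DNA-repair lesions; compound-treated growth is compared with vehicle-treated growth.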
A short description of experiment [4]: NCI Yeast Anticancer Drug Screen. Data for the cln2 rad14 strain (AID 165).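 Note: 0% = growth equal to vehicle treated cultures.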 To be noted: S. cerevisiae cln2 rad14 strain, at 50.0 µM, stronger effect = higher value. The essentials: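 Growth inhibition, relative to vehicle-treated controls, is the read-out. The test organism is a yeast strain with defined genetic alterations, cln2 rad14.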
Experiment [5] can be described thus: NCI Yeast Anticancer Drug Screen. Data for the bub3 strain (AID 167). Conditions: S. cerevisiae bub3 mutant strain, at 50.0 µM, stronger effect = higher value. The essentials: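 Screening used yeast with an engineered genetic alteration affecting cell cycle control. Compound-exposed cultures were compared with vehicle cultures, and reduced growth was taken as inhibition.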

The nature of experiment [6]: NCI Yeast Anticancer Drug Screen. Data for the mlh1 rad18 strain (AID 175). To be noted: S. cerevisiae mlh1 rad18 strain growth inhibition; at 50.0 µM; stronger effect = higher value. In short, it runs like this: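 Cells of a genetically altered yeast strain, deficient in DNA damage repair, were treated with compound. Their growth was then compared with that of vehicle-treated cultures to give inhibition.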

In the case of `CC(=O)O[C@H]1CC[C@@]2(C)C(=CC[C@H]3[C@@H]4CC[C@H](c5cc(C(F)(F)F)n(C(C)=O)n5)[C@@]4(C)CC[C@@H]32)C1`, the growth inhibition in experiment [1] was 11.3%; in experiment [2] it was -6.7%; in experiment [3] it was -40.6%; in experiment [4], 2.55%; in experiment [5] it was -19.6%; in experiment [6], 12.4%.
Take `CCN(CC)c1ccc(N=C2C=C(C(=O)Nc3ccc(S(C)(=O)=O)cc3)C(=O)c3ccccc32)c(C)c1`: the growth inhibition in experiment [1] is -15.8%; in experiment [2] it was -29.5%; in experiment [3] it was 2.55%; in experiment [4], 6.6%; in experiment [5], -4.2%; in experiment [6], -17.2%.
Consider `O=c1c2ccccc2c(=O)n2n1CC=CC2`, for which the growth inhibition was -6.45% in experiment [1]; -4.2% in experiment [2]; -1.75% in experiment [3]; -15.2% in experiment [4]; -2.75% in experiment [5]; -1.9% in experiment [6].
As for `CC(C)OC(=O)c1ccc(NCC2=CC(=O)C=CC2=O)cc1`, the growth inhibition in experiment [1] was 39.1%; in experiment [2], 79.2% (active); in experiment [3] it was 63.5%; in experiment [4] it was 57.1%; in experiment [5] it was 46.1%; in experiment [6], 88.2% (active).
Consider `O=C(CC(=O)N(C(=O)c1ccccc1)c1ccc(Cl)cc1)N/N=C\c1cc(N=Nc2ccccc2Cl)ccc1O`, for which the growth inhibition was -13.8% in experiment [1]; -10.1% in experiment [2]; 14.8% in experiment [3]; 15.2% in experiment [4]; -21.4% in experiment [5]; 9.1% in experiment [6].
As for `O=C(O)c1cccc2ccc3cccc(C(=O)O)c3c12`, the growth inhibition in experiment [1] is -5.35%; in experiment [2] it was -6.05%; in experiment [3], -0.45%; in experiment [4] it was -74.8%; in experiment [5], 2%; in experiment [6], -17.2%.
Consider `COC(=O)C1=C(C)N(NC(N)=O)C2(N)N(NC(N)=O)C(C)=C(C(=O)OC)C12C#N` (stereo unspecified), for which the growth inhibition in experiment [1] is -23.5%; in experiment [2], -11.6%; in experiment [3], -44.6%; in experiment [4] it was 5.8%; in experiment [5], 2.55%; in experiment [6], -16.4%.
As for `CCOC(=O)CC(=O)c1sc(SC)c(C#N)c1N`, the growth inhibition in experiment [1] is -8%; in experiment [2] it was -9.6%; in experiment [3] it was -10.2%; in experiment [4], -2%; in experiment [5] it was 1.6%; in experiment [6], 1.6%.
On to `CC1OC(n2ccc(=O)[nH]c2=O)C=C(OC(=O)c2ccccc2)C1=O` (stereo unspecified), for which the growth inhibition is 12.2% in experiment [1]; -12.2% in experiment [2]; -11.4% in experiment [3]; -7% in experiment [4]; -9.55% in experiment [5]; 3.4% in experiment [6].
For `CSC(C(O)C(O)C(O)C(O)CO)n1cnc2c(=S)nc[nH]c21` (stereo unspecified), the growth inhibition is 1.1% in experiment [1]; 5.7% in experiment [2]; 5.75% in experiment [3]; 19.6% in experiment [4]; 11.3% in experiment [5]; 9% in experiment [6].
As to `ClCCCOc1ccccc1`, the growth inhibition in experiment [1] is 21.5%; in experiment [2], 23.2%; in experiment [3] it was 22.6%; in experiment [4] it was 8.55%; in experiment [5], -5.25%; in experiment [6] it was 11.6%.
`COC(=O)c1ccc(OCc2ccc3nc(OC)c(OC)nc3c2)cc1`: the growth inhibition in experiment [1] was -32.1%; in experiment [2] it was -30.4%; in experiment [3] it was -50.1%; in experiment [4] it was 7.35%; in experiment [5], -28.9%; in experiment [6], -37%.
As to `CCN(CC)Cc1ccccc1COC(=O)c1cccc(Cl)c1`, the growth inhibition is 19.6% in experiment [1]; 3.7% in experiment [2]; 10.9% in experiment [3]; 15.8% in experiment [4]; -5.9% in experiment [5]; 26.1% in experiment [6].
With `NC(=O)c1ccc(NC=O)cc1`, the growth inhibition is -10.3% in experiment [1]; 22.2% in experiment [2]; -18.9% in experiment [3]; 25.1% in experiment [4]; -18.1% in experiment [5]; -18.9% in experiment [6].
As for `CN(CCCCl)Cc1ccccc1`, the growth inhibition in experiment [1] is 1.85%; in experiment [2] it was -26.8%; in experiment [3] it was -24.7%; in experiment [4] it was 1.35%; in experiment [5] it was -14.3%; in experiment [6], -7.55%.
With `COC(=O)CC1C=CC(OC)[C@@]2(C)C(=O)C(OC)=CC(=O)[C@@H]12` (stereo partly specified), the growth inhibition is 8.7% in experiment [1]; -15.1% in experiment [2]; -11.4% in experiment [3]; 19.6% in experiment [4]; 2.4% in experiment [5]; -3.45% in experiment [6].
`Oc1c(Cl)cc(Cl)cc1C=Nc1ccc2c(ccc3c4ccccc4ccc23)c1`: the growth inhibition in experiment [1] is 7.95%; in experiment [2] it was 2.4%; in experiment [3], -2.4%; in experiment [4] it was -41.4%; in experiment [5] it was 6.55%; in experiment [6], 15.1%.
`Cc1cc2cccc(C)c2[nH]1`: the growth inhibition is -11.4% in experiment [1]; -4.75% in experiment [2]; 18.6% in experiment [3]; 0.5% in experiment [4]; 4.6% in experiment [5]; -9.2% in experiment [6].
As for `O=C1C2CCCC3CCCC(C(=O)N1NC1CCCCC1)C32` (stereo unspecified), the growth inhibition in experiment [1] was 39.4%; in experiment [2], 28.6%; in experiment [3], 27.9%; in experiment [4], 29.7%; in experiment [5] it was 53.4%; in experiment [6] it was 49%.
On to `CC(=O)Oc1cccn2c(C(=O)C(=O)c3ccc4c(OC(C)=O)cccn34)ccc12`, for which the growth inhibition in experiment [1] was 5.15%; in experiment [2], 1.8%; in experiment [3] it was -12.9%; in experiment [4] it was -0.55%; in experiment [5], -4.85%; in experiment [6], 14.7%.
`O=C(Cc1nc2ccc(C(=O)c3ccccc3)cc2[nH]c1=O)C(=O)Nc1ccc(Br)cc1`: the growth inhibition was -27.6% in experiment [1]; -28.9% in experiment [2]; -2.65% in experiment [3]; -9.4% in experiment [4]; -3.3% in experiment [5]; -3.7% in experiment [6].
